In the library only some 8.1% were active in any assay of this set; here they are far more common.
Shh pathway inh: blocks Sonic Hedgehog signaling | Shh-LIGHT2 Gli-luciferase reporter, 30 h | inhibition, % (no concentration beside the values) | 22,000 compounds, 2.1% hits;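 active = mean inhibition across valid replicates above about 65%, limit read from the data; inconclusive = mean under the limit, yet half or more replicates past it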;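 also: pathway switched on by Shh-conditioned medium diluted 1 in 25 in low serum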
MITF inhib: MITF inhibition. TRPM1 promoter luciferase, luminescence, 24 h. inhibition, % (concentration not given with the values). 37,000 compounds, 0.28% hits. AID 2240; in the data active = inhibition above about 85%; inconclusive = no clear call, values can overlap the other calls; inactive = below about 68%;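 also: human melanocyte line stably carrying TRPM1 promoter luciferase reporter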
NOMO-1 viab: STK33 inhibitor candidate reducing NOMO-1 cell viability; NOMO-1 AML viability, CellTiter-Glo luminescence, 72 h; inhibition, % (concentration not given with the values); 37,000 compounds, 7.5% hits; AID 2330; in the data active = inhibition above about 80%; inconclusive = no clear call, values can overlap the other calls
The depositor's hits bear a star; ? = inconclusive; / = no result shown; ! = not active in a repeat.

SMILES	Shh pathway inh	MITF inhib	NOMO-1 viab
C[C@H]1CN([C@@H](C)CO)C(=O)c2cccc(NC(=O)c3nc4ccccc4s3)c2O[C@H]1CN(C)Cc1ccc(C(=O)Nc2ccccc2N)cc1	/	24	127*
Cc1noc(C)c1S(=O)(=O)Nc1ccc2c(c1)CC(=O)N([C@H](C)CO)C[C@@H](C)[C@H](CN(C)Cc1ccc(C(=O)Nc3ccccc3N)cc1)O2	/	-15	31
Cc1ccc(OCCSCc2nc3ccccc3[nH]2)cc1	/	57	40
O=C(c1ccc(Br)cc1)c1cc2c(cc1Br)OCCCO2	-3	-8	20
O=C(CSc1ncn(-c2ccccc2)n1)Nc1ccccc1Br	/	18	13
COc1ccc(NC(=O)C2=C(C)NC(=S)NC2c2cccc([N+](=O)[O-])c2)c(OC)c1 (stereo not given)	/	-10	-11
Cc1ccc(-c2nc3ccccc3s2)cc1NC(=O)COc1ccc(Br)cc1	/	-32	50
O=[N+]([O-])c1ccccc1S(=O)(=O)Nc1nccs1	/	34	31
CCOC(=O)c1sc(NC(=O)c2cc3ncc(Br)cn3n2)c(C(=O)OCC)c1C	/	-8	-18
N#CN=C(N)c1sc2nc3c(cc2c1N)CCCCC3	-148	21	63
O=C(Cn1ccc([N+](=O)[O-])n1)NCc1ccccn1	/	-4	2
CC1CCc2c(sc3ncnc(NCCc4nc5ccccc5[nH]4)c23)C1 (stereo not given)	/	-10	97*
C[C@@H]1CCCCO[C@H](CN(C)Cc2ccc(C(F)(F)F)cc2)[C@@H](C)CN([C@H](C)CO)C(=O)c2cc(NC(=O)Nc3ccc(F)cc3)ccc2O1	/	21	100*
CC(C)CCNC(=O)c1cccc2c1-c1ccccc1C2=O	26	2	20
C[C@@H]1CN([C@@H](C)CO)C(=O)c2cccc(NS(=O)(=O)c3ccc(F)cc3)c2O[C@H]1CN(C)Cc1ccc(C(=O)Nc2ccccc2N)cc1	/	-2	45
Fc1ccccc1-c1nnc(SCc2nc3ccccc3[nH]2)n1-c1ccccc1	/	14	25
CCc1ccc(O)c(NC(=S)NC(=O)COc2ccc(C)cc2C)c1	/	47	120*
C[C@@H]1CN([C@@H](C)CO)C(=O)c2cccc(NC(=O)Nc3ccc(F)cc3)c2O[C@@H]1CN(C)Cc1ccc(C(F)(F)F)cc1	35	5	88*
C[C@@H]1CN([C@H](C)CO)C(=O)c2cc(NC(=O)Nc3ccc(C(F)(F)F)cc3)ccc2O[C@H]1CN(C)S(=O)(=O)c1cccs1	/	-16	45
Cc1ccccc1-c1nc(SCC(=O)Nc2sc3c(c2C#N)CCCC3)n[nH]1	/	1	-2
CC(C)=CCC/C(C)=C/CC/C(C)=C/CSc1ncn[nH]1	41	-1	39
C[C@@H]1CCCCO[C@H](CN(C)S(=O)(=O)c2ccc(F)cc2)[C@@H](C)CN([C@H](C)CO)C(=O)c2cc(NC(=O)Nc3ccc(C(F)(F)F)cc3)ccc2O1	20	18	98*
C=C1C(=O)OC2CC(C)C3(/C=C/C(C)=O)OC3CC12 (stereo not given)	-15	-7	118*
C[C@@H]1CN([C@H](C)CO)C(=O)Cc2cc(NC(=O)Nc3ccc(F)cc3)ccc2O[C@@H]1CN(C)Cc1ccc(C(=O)Nc2ccccc2N)cc1	/	-5	97*
CCN(CC(=O)Nc1cccc(C)c1)S(=O)(=O)c1ccc(Br)cc1	/	3	-11
SMILES	Shh pathway inh	MITF inhib	NOMO-1 viab
CC(=O)c1c(C)nn(CC(O)COc2ccc3c(c2)CCC3)c1C (stereo not given)	/	28	55
CC(=O)Nc1nonc1-c1nc2ccccc2n1Cc1cccc2ccccc12	/	38	118*
c1cn2c3c(n1)CCCc3c1cc(C3CCCCC3)ccc12	14	-28	123*
CCOC(=O)c1sc(NC(=O)c2cc(-c3ccccc3)on2)c(C(=O)OCC)c1C	/	-6	-3
Cc1ccc(CN2C(=O)N(c3ccccc3)C(=O)C2CC(=O)Nc2ccccc2)cc1 (stereo not given)	/	0	-4
C[C@@H]1CN([C@@H](C)CO)C(=O)c2cccc(NS(=O)(=O)c3ccc(F)cc3)c2O[C@@H]1CN(C)Cc1ccc(C(=O)Nc2ccccc2N)cc1	/	15	129*
CC(C)NC(=O)Nc1cccc2c1O[C@H](CN(C)S(=O)(=O)c1ccc(Cl)cc1)[C@@H](C)CN([C@H](C)CO)C2=O	-4	1	15
Cc1ccc2ccc(C(Nc3ccccn3)c3c(F)cccc3Cl)c(O)c2n1 (stereo not given)	/	58	110*
C[C@H](CO)N1C[C@H](C)[C@H](CN(C)Cc2ccc(Oc3ccccc3)cc2)Oc2ccc(NS(=O)(=O)c3ccccc3)cc2CC1=O	-15	2	96*
COC(=O)c1cc(NC(=O)CSc2nnc(-c3ccccc3O)n2-c2ccccc2)ccc1Cl	/	-10	0
Cn1c(SCC(=O)Nc2ccc(C(N)=O)cc2)nnc1-c1ccccn1	/	-13	2
C[C@H](CO)N1C[C@H](C)[C@@H](CN(C)CC2CCCCC2)Oc2c(NC(=O)NC3CCCCC3)cccc2C1=O	6	9	54
Nc1nc(Cl)nc2c1ncn2C1OC(CO)[C@H](O)[C@H]1F (stereo not given in full)	19	29	97*
C[C@@H]1CN([C@@H](C)CO)C(=O)c2cccc(NS(=O)(=O)c3ccc(Cl)cc3)c2O[C@H]1CN(C)S(=O)(=O)c1cccs1	-16	-10	0
COc1ccc(OC)c(NC(=O)COc2cc(C)c(Br)c(C)c2)c1	/	-3	-22
COc1ccc(NC(=O)Nc2cccc3c2O[C@@H](CN(C)S(=O)(=O)c2ccc(F)cc2)[C@@H](C)CN([C@H](C)CO)C3=O)cc1	-31	-7	-8
C[C@@H]1CN([C@H](C)CO)C(=O)c2cc(NS(=O)(=O)c3cccs3)ccc2O[C@H]1CN(C)Cc1ccc(-c2ccccc2)cc1	/	-3	20
COC(=O)CNC(=O)c1cn(-c2ccccc2)nc1-c1cc2ccccc2oc1=O	/	7	111*
COc1ccc(CN(C)C[C@H]2Oc3ccc(NS(=O)(=O)c4ccc(OC)cc4)cc3CC(=O)N([C@H](C)CO)C[C@H]2C)cc1	-12	8	16
Cc1ccc(S(=O)(=O)Nc2ccc3c(c2)C(=O)N([C@H](C)CO)C[C@@H](C)[C@@H](CN(C)Cc2ccc(C(F)(F)F)cc2)O3)cc1	10	14	122*
C[C@H]1CN([C@@H](C)CO)C(=O)c2cccc(NC(=O)Nc3ccc(F)cc3)c2O[C@H]1CN(C)Cc1ccc(Cl)c(Cl)c1	-6	22	41
COC(=O)C1=CO[C@@H](O[C@@H]2O[C@H](CO)[C@@H](O)[C@H](O)[C@H]2O)[C@H]2[C@]1(O)[C@H](O)C[C@]2(C)O	-15	/	/
C[C@@H]1CN([C@H](C)CO)C(=O)c2cccc(NC(=O)Nc3ccc(F)cc3)c2O[C@H]1CN(C)S(=O)(=O)c1ccc(Cl)cc1	-7	-6	12
CCc1ccc(NC(=O)Cn2cnc3ccccc3c2=O)cc1	/	-21	13
COc1ccc(NC(=O)N(C)C[C@@H]2Oc3ccc(NC(=O)CCCCCC(=O)Nc4ccccc4N)cc3CC(=O)N([C@H](C)CO)C[C@H]2C)cc1	/	2	-1
SMILES	Shh pathway inh	MITF inhib	NOMO-1 viab
Cc1ccc(S(=O)(=O)Nc2cccc3c2O[C@@H](CN(C)Cc2ccc(Oc4ccccc4)cc2)[C@H](C)CN([C@@H](C)CO)C3=O)cc1	10	49	42
COc1ccc(S(=O)(=O)Nc2ccc3c(c2)C(=O)N([C@H](C)CO)C[C@H](C)[C@H](CN(C)Cc2ccc(Cl)c(Cl)c2)O3)cc1	16	7	73
C[C@@H]1CN([C@H](C)CO)C(=O)Cc2cc(NC(=O)Nc3ccc4c(c3)OCO4)ccc2O[C@H]1CN(C)Cc1ccc(Cl)c(Cl)c1	/	15	57
C[C@@H]1CN([C@@H](C)CO)C(=O)Cc2cc(NC(=O)Nc3ccc(F)cc3)ccc2O[C@@H]1CN(C)Cc1ccc(C(F)(F)F)cc1	22	12	113*
OCCN1CCN(CCCN2c3ccccc3Sc3ccc(C(F)(F)F)cc32)CC1	?	17	119*!
O=C(CCSc1nc2ccccc2o1)N1CCOCC1	/	-27	-11
COc1ccc(CN(C)C[C@@H]2Oc3c(NC(=O)Nc4ccc(OC)cc4)cccc3C(=O)N([C@H](C)CO)C[C@@H]2C)cc1	-39	-2	5
C[C@H]1CN([C@@H](C)CO)C(=O)c2cc(NC(=O)Nc3ccc(C(F)(F)F)cc3)ccc2O[C@@H]1CN(C)Cc1ccc(C(=O)O)cc1	/	-3	-23
CCN(CC)C(=S)C(=O)Nc1cc(C(F)(F)F)cc(C(F)(F)F)c1	57	13	109*

High-throughput results (PubChem)
